Results on 43 molecules are retold here after ChEMBL document CHEMBL4513216, “Probing the Open Global Health Chemical Diversity Library for Multistage-Active Starting Points for Next-Generation Antimalarials” (ACS Infect Dis, 2020).

Hit rate of the full screen: of about 65,000 compounds, about 2,100 (3.2%) showed an effect of 50% or more. The median lay at about -52%. Many of the other results were omitted from the sample, so strong results are more common in it than they were.

This assay relates to Plasmodium falciparum. Nature of the assay: Screen against P. falciparum Asexual Blood Stage (ABS), at 5uM. Type of assay: functional, Dd2. Particulars: tested at 5 uM.
As for `Cc1csc(C2(NCC(O)COC(C)C)CCCC2)n1` (stereo not drawn), the INHIBITION was -14.1%.

For `Cc1cccc(CNC2CCN(CCc3ccncc3)CC2)c1C`, the INHIBITION is given as 76.3%.

For `Fc1ccccc1CN1CCCC2(CCN(c3ncccn3)C2)C1` (stereo not drawn), the INHIBITION is listed as -15.8%.

With `CC(NCC1(N(C)C)CCOCC1)c1ccc(Cl)cc1` (stereo not drawn), the INHIBITION was found to be 74.6%.

As for `CNc1nccnc1C1CCN(C(C)C)CC1`, the INHIBITION is listed as 10.5%.

As to `Cc1cc(Cc2ccccc2C)cc(C2CCCNC2)n1` (stereo not drawn), the INHIBITION stood at 78.9%.

For `Cc1noc(C)c1CN1C[C@@H]2CC(F)(F)C[C@@H]2C1`, the INHIBITION is recorded as -59.4%.

Regarding `Cc1cc(CC(C)NC2CCSCC2)[nH]n1` (stereo not drawn), the INHIBITION worked out at -36.2%.

For `CC(Nc1ncnc2c1CCNC2)c1ccc2c(c1)CCCC2` (stereo not drawn), the INHIBITION is recorded as 71.2%.

Take `COCCN1C[C@@H]2OCCN(c3ccnc(N(C)C)n3)[C@@H]2C1`: the INHIBITION was found to be -31.1%.

As to `Cc1cc(CN2CC[C@H]3C(=O)N(c4ccsc4)CCO[C@H]3C2)no1`, the INHIBITION is -34.2%.

`CC(C)N1CCC(NCc2cccnc2N(C)Cc2ccccc2)CC1`: the INHIBITION is listed as 84.1%.

Take `Cc1cccc(Cc2cc(C)nc(C3CCCNC3)c2)c1` (stereo not drawn): the INHIBITION is on record as 80.1%.

`CCCN(C)CC1CCN(c2ccc(Br)c(C)n2)C1` (stereo not drawn): the INHIBITION is 73.7%.

In the case of `CN1CCN([C@@H]2CN(C(=O)c3ccnnc3)[C@@H]3CCCO[C@H]23)CC1`, the INHIBITION is listed as -103%.

For `CN1CCN2C(=O)N(C3CCCCC3)C[C@H]2C1`, the INHIBITION is on record as -52.1%.

Take `c1cncc(OC[C@]23COC[C@H]2CN(Cc2cccs2)C3)c1`: the INHIBITION was -51.7%.

Regarding `COc1cc(C2SCC(=O)Nc3[nH]ncc32)cc(OC)c1OC` (stereo not drawn), the INHIBITION is given as -200%.

Take `CCc1noc(CC)c1CC(=O)N1CCN(C(C#N)C(C)C)CC1` (stereo not drawn): the INHIBITION was -154%.

As for `CCN1CC(c2ccccc2)CC2(CCN(Cc3ncc[nH]3)CC2)C1` (stereo not drawn), the INHIBITION is reported as 88.1%.

On to `CN1CCCC1c1cccc(Cc2ccc(F)cc2)n1` (stereo not drawn), for which the INHIBITION was 62.1%.

`CC(C)COC(=O)N1CCC2(CCNC2)C1` (stereo not drawn): the INHIBITION is recorded as -93.7%.

As for `CS(=O)(=O)N1CCC2(CCCN(Cc3ccccn3)C2)C1` (stereo not drawn), the INHIBITION is -32.2%.

As to `CCN1c2ccc(-c3cncn3CCCn3ccnc3C)cc2CC1C` (stereo not drawn), the INHIBITION stood at 86.6%.

As to `COc1cc(C2SCC(=O)Nc3n[nH]cc32)cc(OC)c1O` (stereo not drawn), the INHIBITION is given as -36%.

In the case of `Oc1cccc(CN2C[C@@H]3CC[C@H]2CN(Cc2cccnc2)C3)c1`, the INHIBITION is -14.5%.

Turning to `CO[C@@H]1CCN(S(=O)(=O)c2cccnc2)[C@@H]2CN(CC3CC3)C[C@@H]21`, the INHIBITION came to -23.6%.

As for `Cc1nc(COC[C@H]2CC[C@H]3NCC[C@H]3O2)cs1`, the INHIBITION is recorded as -29.9%.

For the molecule `Fc1cccc(F)c1Cn1c(C2CCNCC2)cc2cccnc21`, the INHIBITION came to 80.6%.

Take `c1cnc(NC[C@@H]2CCC[C@@H]3CN(Cc4cc[nH]n4)C[C@@H]32)nc1`: the INHIBITION is -16.9%.

On to `Cc1nc(CO[C@@H]2CN(Cc3ccccn3)[C@@H]3COC[C@@H]32)cs1`, for which the INHIBITION was -6.87%.

Consider `CCC(C)N1CCc2nc(N3CCCC3)nc(NC(C)C)c2C1` (stereo not drawn), for which the INHIBITION is listed as 78%.

As to `O=C(Cc1ccccn1)N1CCN2C[C@H](Oc3cccc(F)c3)C[C@H]2C1`, the INHIBITION was -85.6%.

As for `Fc1cccc(O[C@@H]2C[C@H]3CN(Cc4ccncc4)CCN3C2)c1`, the INHIBITION was -111%.

`Fc1ccc(Cc2cnc(C3CCCN3)cn2)cc1` (stereo not drawn): the INHIBITION was 45.6%.

In the case of `Fc1cnc(N2CCOCC3(CCCNC3)C2)nc1` (stereo not drawn), the INHIBITION was -11.2%.

For the molecule `c1cc(-c2n[nH]cc2-c2ccnc(N3CCCC3)n2)ccn1`, the INHIBITION was 81.1%.

In the case of `COC(=O)CCC(=O)NC(C)Cc1ccccc1Br` (stereo not drawn), the INHIBITION is on record as -63.4%.

On to `CN1C(=O)C2(CCNCC2)c2cc(F)ccc21`, for which the INHIBITION is listed as -85.9%.

As to `CC(C)N1CC[C@@H]2OC[C@H](C(=O)Nc3cccnc3)C[C@@H]2C1`, the INHIBITION was found to be -33.5%.

With `Cc1cccc(CN2CC3C[C@]3(NC(=O)c3ccoc3)C2)n1` (stereo partly drawn), the INHIBITION was -67.9%.

Regarding `COc1ncccc1CN1C[C@@H]2OCCN(CCN(C)C)[C@@H]2C1`, the INHIBITION is reported as -3.36%.

On to `O=C(CN1C[C@@H]2CC[C@H]1CN(Cc1ccccn1)C2)Nc1ccccc1`, for which the INHIBITION was determined as 83.6%.
